Shown are actives, neighbours in structure and some others; about 8.7% of the full set was active somewhere.
AMA1-RON2 inh: qHTS for Inhibitors of AMA1-RON; Towards Development of Antimalarial Drug Lead: Primary Screen; Plasmodium falciparum AMA1 (3D7) - RON2 peptide interaction; 360,000 tested, 0.2% active; Potency, µM (doses to about 58.2 µM), for the others: at the top dose activity change, negative = inhibition, usual class: inhibitors; AlphaScreen AMA1-biotinylated RON2 peptide binding;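 also: potency is read from the fitted curve at half-maximal effect; 0% = vehicle wells and -100% = peptide control; nearly all actives have a fitted effect of over 45% in size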
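AMA1 (3D7) with his tag at 25 nM final met compounds first, then biotinylated RON2 peptide at 25 nM; detection used donor plus acceptor beads, 10 µg/mL apiece, read by AlphaScreen after 30 min at room temperature.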
Vaccinia mCherry: qHTS for Stage-Specific Inhibitors of Vaccinia Orthopoxvirus: mCherry Reporter Primary qHTS; AID 720579, 2013; 310,000 tested, 0.63% active; Vaccinia virus mCherry reporter infection, fluorescence; Potency, µM (titrated, usually from 36.5 µM), for the others: at the top dose activity change, negative = inhibition, hits mostly inhibitors; calls by dose curve; tested in A549 cells; also: potency is read from the fitted curve at half-maximal effect; % is scaled to controls: 0 for no effect and ±100 for the full control effect; nearly all actives have a fitted effect of over 35% in size
Vaccinia Venus: qHTS for Stage-Specific Inhibitors of Vaccinia Orthopoxvirus: Venus Reporter Primary qHTS. Vaccinia virus Venus reporter expression, fluorescence. Potency, µM (highest dose often 36.5 µM), for the others: top-dose activity change, negative = inhibition, actives largely listed as inhibitors. 330,000 tested, 0.46% active. AID 720580, 2013; calls by dose curve; tested in A549 cells; also: potency is read from the fitted curve at half-maximal effect; % is scaled to controls: 0 for no effect and ±100 for the full control effect; nearly all actives have a fitted effect of over 30% in size
Pf growth 96h: Primary qHTS for delayed death inhibitors of the malarial parasite plastid, 96 hour incubation. 320,000 tested, 6.9% active. Potency, µM (series often up to 28.7 µM), for the others: top-dose activity change, negative = inhibition, actives largely listed as inhibitors. AID 504834, 2011. P. falciparum luciferase reporter growth, 96 h; also: potency is read from the fitted curve at half-maximal effect; % is scaled to controls: 0 for no effect and ±100 for the full control effect
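Two-generation exposure (96 h) targets delayed-death phenotype. Reporter parasites carrying integrated firefly luciferase, in red cells at 2% hematocrit and 0.05% parasitemia final, kept at 37 C, 5% CO2; luminescence loss indicates inhibition.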
Pf growth 48h: Primary qHTS for delayed death inhibitors of the malarial parasite plastid, 48 hour incubation | P. falciparum luciferase growth in erythrocytes, 48 h | Potency, µM (highest dose often 28.7 µM), without a hit: at the top dose activity change, negative = inhibition, usual class: inhibitors | 310,000 tested, 5.9% active; also: potency is read from the fitted curve at half-maximal effect; % is scaled to controls: 0 for no effect and ±100 for the full control effect
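Cell-based growth assay: transgenic P. falciparum expressing firefly luciferase, cultured in red cells within RPMI 1640 containing 0.5% w/v Albumax, 24 mM bicarbonate and gentamycin. A drop in luciferase activity indicates inhibition.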
CLK4 cf ADPGlo: Confirmaiton Assay for Inhibitors of CDC-like Kinase 4 (ADP-Glo Assay). shares compounds with Pf growth 48h. recombinant Clk4, RS peptide, ADP-Glo luminescence. Potency, µM (titrated, usually from 80 µM), inactives show top-dose activity, negative = inhibition, usual class: inhibitors. 65 tested, 80% active
Target sequence (Q9HAZ1 whole entry, looked up): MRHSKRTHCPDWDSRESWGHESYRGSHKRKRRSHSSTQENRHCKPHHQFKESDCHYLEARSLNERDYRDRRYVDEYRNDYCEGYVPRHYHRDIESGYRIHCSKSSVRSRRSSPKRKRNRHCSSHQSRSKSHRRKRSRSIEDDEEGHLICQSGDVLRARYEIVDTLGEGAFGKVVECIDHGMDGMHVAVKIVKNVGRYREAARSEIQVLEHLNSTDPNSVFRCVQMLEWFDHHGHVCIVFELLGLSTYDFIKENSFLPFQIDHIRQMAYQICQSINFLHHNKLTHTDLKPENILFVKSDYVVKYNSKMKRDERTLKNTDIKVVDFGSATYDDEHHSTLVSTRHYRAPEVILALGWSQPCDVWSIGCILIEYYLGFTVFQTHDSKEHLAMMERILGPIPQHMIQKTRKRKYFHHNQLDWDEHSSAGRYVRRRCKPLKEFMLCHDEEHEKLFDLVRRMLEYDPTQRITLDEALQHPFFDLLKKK
CLK4 cf ADP-FP: Confirmation Assay for Inhibitors of CDC-like Kinase 4 (ADP-FP Assay); shares compounds with Pf growth 48h; Potency, µM (top dose mostly 80 µM), without a hit: at the highest dose activity, negative = inhibition, actives largely listed as inhibitors; recombinant Clk4, ADP Transcreener FP, RS peptide; 65 tested, 70% active
Numbers without * were called inactive; i = inactive; ? = inconclusive; nt = not tested or not shown; [ ] = dose if it differs, or a comment. Unless noted, calls follow the shape of the dose curve; as a rule, active = well fitted curve in the direction sought with a large enough effect; inconclusive = small, poorly fitted or top-dose-only effect, or another doubt; inactive = no such curve, though single readings can be large; an effect the other way counts as inactive or inconclusive.

SMILES	AMA1-RON2 inh	Vaccinia mCherry	Vaccinia Venus	Pf growth 96h	Pf growth 48h	CLK4 cf ADPGlo	CLK4 cf ADP-FP
COc1ccc(NC(=O)C2CCC2)cc1S(=O)(=O)N1CCOCC1	-1.7%	nt	nt	?	-15.6%	nt	nt
COc1cccc(-c2ccc3ncnc(NCc4cccc(C)c4)c3c2)c1	nt	nt	nt	3.7µM*	6.57µM*	1.26µM*	1.78µM*
COc1cccc(CNCCCSc2nnnn2C)c1OC	nt	-5.7%	-5.6%	nt	nt	nt	nt
Fc1cccc(CNc2ncnc3ccc(-c4ccc5c(c4)OCO5)cc23)c1	nt	nt	nt	2.94µM*	4.15µM*	0.141µM*	0.0891µM*
COc1ccccc1N1CCN(CCCCN2C(=O)C3CCCN3C2=O)CC1 (stereo not given)	13.3%	?	-8.4%	nt	nt	nt	nt
COc1cccc(-c2ccc3ncnc(NCc4cccc(F)c4)c3c2)c1	nt	nt	nt	3.7µM*	6.57µM*	0.631µM*	0.891µM*
Cn1ccc2cc(-c3ccc4ncnc(NCc5cccnc5)c4c3)ccc21	nt	nt	nt	2.62µM*	1.85µM*	10µM*	14.1µM*
Cc1nn(C)cc1-c1cc(C(=O)O)c2ccccc2n1	11.5%	9.8%	5.7%	-1.9%	12.1%	nt	nt
CC(=O)Nc1ccc(Nc2nc(Nc3ccc(Cl)cc3)nc(N3CCOCC3)n2)cc1	nt	-19.5%	-23.4%	nt	nt	nt	nt
COc1ccc(C(=O)NCC(c2ccc(N(C)C)cc2)N2CCCC2)c(OC)c1 (stereo not given)	nt	-7.0%	-13.9%	nt	nt	nt	nt
CCS(=O)(=O)Nc1cc(C(=O)N2CCCN(C=O)CC2)c2c(c1)nc(-c1ccccc1)n2C	nt	i	-14.7%	nt	nt	nt	nt
Cn1ccc2cc(-c3ccc4ncnc(NCc5cccc(F)c5)c4c3)ccc21	nt	nt	nt	3.7µM*	8.28µM*	?	?
COC(=O)C1=C(C)NC(=O)NC1c1ccc(-c2ccc(F)cc2)o1 (stereo not given)	-3.3%	i	2.4%	?	?	nt	nt
CCOc1cc(/C=C2/C(=N)N3C(=NC2=O)SN=C3S(=O)(=O)C(C)C)ccc1OC(=O)c1ccco1	-3.0%	nt	nt	8.28µM*	-8.1%	nt	nt
CCOc1ccccc1Nc1nnc(SCC(=O)Nc2cccc(S(=O)(=O)NC3=NCCCCC3)c2)s1	-13.1%	-23.1%	-11.4%	9.28µM*	?	nt	nt
CC(NC(=O)c1ccc([N+](=O)[O-])o1)C12CC3CC(CC(C3)C1)C2 (stereo not given)	-9.6%	?	?	29.0%	6.57µM*	nt	nt
O=C(NCCc1ccccc1)c1ccc2c(c1)N(Cc1c(F)cccc1Cl)C(=O)CS2	nt	-16.0%	-20.7%	nt	nt	nt	nt
Cc1ccc(S(=O)(=O)N2CCOCC2)cc1NC(=O)CN1CCC(Cc2ccccc2)CC1	?	i	-28.6%	3.7µM*	13.1µM*	nt	nt
CCOC(=O)COc1ccc(CC)cc1C(=O)c1ccn2nc(-c3ccccc3)cc2n1	nt	-4.8%	-2.6%	nt	nt	nt	nt
c1cncc(-c2ccc3ncnc(NCc4ccc5c(c4)OCO5)c3c2)c1	nt	nt	nt	?	?	7.08µM*	11.2µM*
C=C(C)Cn1c(CCn2c3ccccc3c3ccccc32)n[nH]c1=S	51.4%	-26.4%	-15.5%	7.38µM*	10.8%	nt	nt
CN(C(=O)CSc1ccc(S(=O)(=O)N2CCCCC2)cn1)c1ccccc1	-2.7%	nt	nt	11.7µM*	?	nt	nt
CN(C)c1ccc(N=Nc2ccc(/C=C/c3ccnc4ccccc34)cc2)cc1	nt	100.3%	i	nt	nt	nt	nt
CCNc1nc(NC(C)CC)nc(Oc2ccc(=O)[nH]n2)n1 (stereo not given)	5.0%	i	-9.5%	nt	8.2%	nt	nt
Clc1cccc(-c2ccc3ncnc(NCc4cccnc4)c3c2)c1	nt	nt	nt	13.1µM*	?	4.47µM*	?
SMILES	AMA1-RON2 inh	Vaccinia mCherry	Vaccinia Venus	Pf growth 96h	Pf growth 48h	CLK4 cf ADPGlo	CLK4 cf ADP-FP
c1ccc2c(c1)oc1c(NCCCn3ccnc3)ncnc12	-2.9%	nt	3.0%	?	4.9%	nt	nt
c1cncc(-c2ccc3ncnc(NCc4cccs4)c3c2)c1	nt	nt	nt	9.28µM*	?	3.16µM*	7.08µM*
Clc1ccccc1-c1ccc2ncnc(NCc3cccnc3)c2c1	nt	nt	nt	?	-5.1%	12.6µM*	?
COc1cc(NC(=O)CCc2nnc3ccc(N4CCCCC4)nn23)cc(OC)c1OC	1.4%	-11.0%	-2.0%	10.4µM*	?	nt	nt
COC(=O)C1C2CC3c4[nH]c5cc(OC)ccc5c4CCN3CC2CC(OC2CCCCO2)C1OC (stereo not given)	15.0%	?	-17.0%	nt	nt	nt	nt
Cc1ccc(CSc2nccc(-c3c(C)nc4ccccn34)n2)cc1	6.7%	nt	nt	?	13.1µM*	nt	nt
Cc1ccc(CNC(=O)CCc2c(C)nn(-c3ccc(N4CCCCC4)nn3)c2C)cc1	nt	-5.4%	-11.2%	nt	nt	nt	nt
CN(Cc1ccco1)c1ncnc2ccc(-c3ccoc3)cc12	nt	nt	nt	?	?	0.251µM*	0.316µM*
Cn1ccc2cc(-c3ccc4ncnc(NCc5cccs5)c4c3)ccc21	nt	nt	nt	5.22µM*	2.94µM*	14.1µM*	?
Clc1ccccc1-c1ccc2ncnc(NCc3ccc4c(c3)OCO4)c2c1	nt	nt	nt	3.7µM*	8.28µM*	?	-16.6%
N#Cc1nc(Nc2cccc(Cl)c2)c2ncn(C3CCCC3)c2n1	nt	nt	nt	?	-5.8%	nt	nt
c1cncc(CNc2ncnc3ccc(-c4cccnc4)cc23)c1	nt	-18.9%	-16.4%	?	?	7.94µM*	12.6µM*
Cc1ccc(SCC(=O)NCCCc2ccccc2)cc1	34.8%	-13.8%	-12.9%	-0.2%	14.2%	nt	nt
COc1cccc(-c2ccc3ncnc(NCc4cccs4)c3c2)c1	nt	i	0.0%	4.15µM*	9.28µM*	1µM*	1.12µM*
CCOc1ccc(-n2c(=O)[nH]cc(C(=O)N3CCc4ccccc43)c2=O)cc1	0.0%	?	2.82µM*	-12.7%	-12.1%	nt	nt
c1nc(NCc2ccc3c(c2)OCO3)c2cc(-c3ccoc3)ccc2n1	nt	nt	nt	?	?	0.708µM*	0.891µM*
COc1cn(CC(=O)Nc2cc(C)cc(C)c2)c(CN2CCCCC2)cc1=O	nt	i	-9.8%	nt	nt	nt	nt
CSc1nc2ccc(NC(=O)NC(=O)c3c(F)cccc3F)cc2s1	-0.1%	i	-9.4%	117.8%	87.6%	nt	nt
CCCCOc1ccc(C2(C(=O)O)CCCC2)cc1	1.5%	nt	-15.5%	?	7.3%	nt	nt
c1cncc(CNc2ncnc3ccc(-c4ccc5c(c4)OCCO5)cc23)c1	nt	nt	nt	4.1%	17.1%	0.398µM*	0.708µM*
Cc1cc(NCCC(C)C)n2nc(C)c(-c3ccccc3)c2n1	41.7%	nt	nt	nt	9.28µM*	nt	nt
O=C(Nc1ccccc1N1CCN(c2ccccc2)CC1)C1CCCCC1	-3.0%	-12.4%	-3.8%	?	3.6%	nt	nt
Cc1ccccc1NS(=O)(=O)c1ccc2[nH]cc(C(=O)NC(C)c3ccccc3)c(=O)c2c1 (stereo not given)	nt	-8.7%	-10.5%	nt	nt	nt	nt
